In PubChem BioAssay (NCATS):
Results filed as inconclusive are left out. The source made the active and inactive calls. Unless noted, calls follow the shape of the dose curve; as a rule, active = well fitted curve in the direction sought with a large enough effect; inconclusive = small, poorly fitted or top-dose-only effect, or another doubt; inactive = no such curve, though single readings can be large; an effect the other way counts as inactive or inconclusive.

How the values were obtained:
[1] = qHTS for Inhibitors of the Functional Ribonucleoprotein Complex (vRNP) of Lassa (LASV) Arenavirus: LASV Primary Screen - GLuc reporter signal (AID 1347082; calls by dose curve; tested in HEK293 reporter line; also: nearly all actives have a fitted effect of over 60% in size; also: potency is read from the fitted curve at half-maximal effect)
[2] = qHTS for Inhibitors of the Functional Ribonucleoprotein Complex (vRNP) of Lymphocytic Choriomeningitis Arenaviruses (LCMV): Viability assay - alamar blue signal for LCMV Primary Screen (AID 1347085; calls by dose curve; tested in HEK293 reporter line; also: nearly all actives have a fitted effect of over 80% in size; also: potency is read from the fitted curve at half-maximal effect)
[3] = molecular target: Nucleoprotein (Lymphocytic choriomeningitis virus (strain Armstrong)) (UniProt P09992); test: qHTS for Inhibitors of the Functional Ribonucleoprotein Complex (vRNP) of Lymphocytic Choriomeningitis Arenaviruses (LCMV): LCMV Primary Screen - GLuc reporter signal (AID 1347086; calls by dose curve; also: series mostly up to about 57 µM; nearly all actives have a fitted effect of over 70% in size)
[4] = qHTS of pediatric cancer cell lines to identify multiple opportunities for drug repurposing: Primary screen for TC32 cells (AID 1347089); also: nearly all actives have a fitted effect of over 60% in size; also: potency is read from the fitted curve at half-maximal effect
How it was run: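 TC32 cells, 500-1,000/well in growth medium, compound-treated 48 h at 37 °C; viability from CellTiter-Glo luminescence. Primary screen: MIPE 11-point (0.78 nM–46 µM final), NPC 8-point (0.59 nM–46 µM final); confirmatory at 11-point dilutions.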

[5] = qHTS of pediatric cancer cell lines to identify multiple opportunities for drug repurposing: Primary screen for DAOY cells (AID 1347090); also: nearly all actives have a fitted effect of over 55% in size; also: potency is read from the fitted curve at half-maximal effect
How it was run: (§1)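 Cell viability, CellTiter-Glo luminescence; 500-1,000 cells/well, 8- or 11-point titration, 48 h compound exposure at 37 degrees C, 5% CO2. Controls: DMSO neutral, bortezomib 2.3 µM final as positive.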

[6] = qHTS of pediatric cancer cell lines to identify multiple opportunities for drug repurposing: Primary screen for NB-EBc1 cells (AID 1347095); also: potency is read from the fitted curve at half-maximal effect
How it was run: (§2)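 ATP-based luminescence (CellTiter-Glo) quantifies viability after a 48-hour exposure. Compounds are dosed across 8 or 11 final concentrations; DMSO and 2.3 µM bortezomib serve as controls.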

[7] = qHTS of pediatric cancer cell lines to identify multiple opportunities for drug repurposing: Primary screen for U-2 OS cells (AID 1347096); also: nearly all actives have a fitted effect of over 50% in size; also: potency is read from the fitted curve at half-maximal effect
How it was run: (§3)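 Cells (500-1,000/well) rested 5 h, then received compounds for 48 h; metabolically active cells were measured by CellTiter-Glo luminescence. Final concentrations spanned up to 46 µM (MIPE, 11-point) or 0.59 nM-46 µM (NPC, 8-point) in primary screens, 11-point in follow-ups.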

[8] = qHTS of pediatric cancer cell lines to identify multiple opportunities for drug repurposing: Primary screen for Saos-2 cells (AID 1347097); also: nearly all actives have a fitted effect of over 40% in size; also: potency is read from the fitted curve at half-maximal effect
How it was run: as §2

[9] = qHTS of pediatric cancer cell lines to identify multiple opportunities for drug repurposing: Primary screen for LAN-5 cells (AID 1347100); also: potency is read from the fitted curve at half-maximal effect
How it was run: as §3

[10] = qHTS of pediatric cancer cell lines to identify multiple opportunities for drug repurposing: Primary screen for SJ-GBM2 cells (AID 1347091); also: potency is read from the fitted curve at half-maximal effect
How it was run: as §1

[11] = qHTS of pediatric cancer cell lines to identify multiple opportunities for drug repurposing: Primary screen for A673 cells (AID 1347092); also: nearly all actives have a fitted effect of over 45% in size; also: potency is read from the fitted curve at half-maximal effect
How it was run: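 A673 cells (500-1,000 cells/well) were treated 48 hours at 37 degrees C with compounds at 11-point (0.78 nM to 46 µM) or 8-point (0.59 nM to 46 µM) dilutions. Viability read by CellTiter-Glo luminescence; concentration-response curves fitted.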

[12] = qHTS of pediatric cancer cell lines to identify multiple opportunities for drug repurposing: Primary screen for BT-37 cells (AID 1347094); also: potency is read from the fitted curve at half-maximal effect
How it was run: as §2

[13] = qHTS of pediatric cancer cell lines to identify multiple opportunities for drug repurposing: Primary screen for SK-N-MC cells (AID 1347093); also: potency is read from the fitted curve at half-maximal effect
How it was run: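 Metabolically active cells were quantified by ATP-dependent luminescence (CellTiter-Glo, 15 min at room temperature) following 48 h treatment. Cells had been plated at 500-1,000 per well and settled for 5 h beforehand.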

[14] = qHTS of pediatric cancer cell lines to identify multiple opportunities for drug repurposing: Primary screen for NB1643 cells (AID 1347099); also: nearly all actives have a fitted effect of over 50% in size; also: potency is read from the fitted curve at half-maximal effect
How it was run: as §2

[15] = qHTS of pediatric cancer cell lines to identify multiple opportunities for drug repurposing: Primary screen for SK-N-SH cells (AID 1347098); also: nearly all actives have a fitted effect of over 65% in size; also: potency is read from the fitted curve at half-maximal effect
How it was run: as §3

[16] = qHTS for Inhibitors of the Functional Ribonucleoprotein Complex (vRNP) of Lassa (LASV) Arenavirus: Viability assay - alamar blue signal for LASV Primary Screen (AID 1347083; calls by dose curve; tested in HEK293 reporter line; also: nearly all actives have a fitted effect of over 80% in size; also: potency is read from the fitted curve at half-maximal effect)

Measured: Potency

Chain of Nucleoprotein (Lymphocytic choriomeningitis virus (strain Armstrong)) (P09992 whole entry, looked up): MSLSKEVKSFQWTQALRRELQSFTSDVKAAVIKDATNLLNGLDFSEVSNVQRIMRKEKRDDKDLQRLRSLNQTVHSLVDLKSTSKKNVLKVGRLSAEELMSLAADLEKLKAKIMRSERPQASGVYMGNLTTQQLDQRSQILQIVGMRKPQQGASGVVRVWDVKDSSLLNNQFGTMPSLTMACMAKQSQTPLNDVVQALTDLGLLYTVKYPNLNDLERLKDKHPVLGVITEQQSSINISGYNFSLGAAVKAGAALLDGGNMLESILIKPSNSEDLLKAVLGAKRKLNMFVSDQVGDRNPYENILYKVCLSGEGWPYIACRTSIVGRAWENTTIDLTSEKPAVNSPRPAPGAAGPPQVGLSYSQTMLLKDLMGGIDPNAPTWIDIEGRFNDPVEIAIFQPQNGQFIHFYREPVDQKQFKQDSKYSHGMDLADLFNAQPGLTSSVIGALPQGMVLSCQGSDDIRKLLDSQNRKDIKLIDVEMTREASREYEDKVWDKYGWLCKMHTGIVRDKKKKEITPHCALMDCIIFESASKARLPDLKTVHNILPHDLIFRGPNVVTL

C=C[C@@H]1CN2CCC1C[C@H]2[C@H](O)c1ccnc2ccccc12 (some centres not stated)
active: [8] 18.7 µM
inactive: [1] | [2] | [3] | [4] | [5] | [6] | [7] | [9]

CC(C)Oc1cc(Nc2nc(N[C@@H](C)c3ccc(F)cn3)ncc2Cl)[nH]n1
inactive: [1] | [2] | [3]

COc1ccc2c(c1)[C@]13CCCCC1C(C2)N(C)CC3 (some centres not stated)
inactive: [1] | [2] | [3] | [4] | [5] | [10] | [11] | [12] | [6] | [7] | [8] | [9]

NC(=O)c1c(OCc2c(F)cc(Br)cc2F)nsc1NC(=O)NCCCCN1CCCC1
inactive: [1] | [2] | [3]

COCC(=O)NCC=Cc1ccc2ncnc(Nc3ccc(Oc4ccc(C)nc4)c(C)c3)c2c1
inactive: [2]
active: [1] 43.2 µM

C[C@]12CC[C@H]3[C@@H](CCC4=CC(=O)CC[C@@]43C)[C@H]1CC[C@H]2OC(=O)CCC1CCCC1
inactive: [1] | [4] | [5] | [10] | [12] | [6] | [7] | [14] | [9]
active: [2] 6.11 µM | [13] 11.8 µM

C[C@@H]1CC[C@@]2(OC1)O[C@H]1C[C@H]3[C@@H]4CC=C5C[C@@H](O[C@@H]6O[C@H](CO)[C@@H](O[C@@H]7O[C@@H](C)[C@H](O)[C@@H](O)[C@@H]7O)[C@H](O)[C@@H]6O[C@@H]6O[C@@H](C)[C@H](O)[C@@H](O)[C@@H]6O)CC[C@]5(C)[C@@H]4CC[C@]3(C)[C@@H]1[C@H]2C
active: [4] 13.1 µM | [5] 7.43 µM | [10] 5.26 µM | [11] 3.72 µM | [13] 1.32 µM | [12] 6.85 µM | [6] 4.69 µM | [7] 9.35 µM | [8] 5.9 µM | [15] 12.1 µM | [14] 5.9 µM | [9] 3.72 µM
inactive: [1] | [2] | [3]

CC1(C)CC/C(=C/c2ccc(Cl)cc2)C1(O)Cn1cncn1 (configuration not stated)
inactive: [1] | [16] | [4] | [11] | [13] | [12] | [6] | [7] | [14]

CC(N[C@H]1C[C@H]1c1ccccc1)c1ccc2c(c1)OCCO2 (some centres not stated)
inactive: [1] | [2] | [3] | [4] | [10] | [11] | [13] | [12] | [6] | [7] | [8] | [14] | [9]

COc1cc2nccc(Oc3ccc(NC(=O)Nc4cc(C)on4)c(Cl)c3)c2cc1OC
active: [1] 34.3 µM | [2] 17.2 µM

CC(C)(C)c1cc(C=C(C#N)C#N)cc(Br)c1O
active: [10] 2.64 µM | [6] 4.69 µM | [14] 4.69 µM
inactive: [1] | [16] | [4] | [7]

CCOc1ccn(-c2ccc(F)cc2)c(=O)c1C(=O)Nc1ccc(Oc2ccnc(N)c2Cl)c(F)c1
inactive: [1] | [2] | [3]

CC(C)[C@H]1C(=O)N[C@H](CO)Cc2c[nH]c3cccc(c23)N1C
active: [2] 10.9 µM
inactive: [1] | [3] | [4] | [10] | [12] | [6] | [7] | [15] | [14]

COCCNCCCn1c(C(=O)CF)c(-c2ccc(C)cc2)c2c(N)ncnc21
inactive: [1] | [2] | [3]

Cn1c(NCCN(CCO)CCCc2ccc([N+](=O)[O-])cc2)cc(=O)n(C)c1=O
inactive: [1] | [2] | [3]

CN1CCN(c2cc(C(=O)Nc3ccc4c(c3)-c3c(c(C(N)=O)nn3-c3ccc(F)cc3)CC4)c(Cl)cn2)CC1
active: [16] 2.73 µM

CC[C@@H]1C(=O)N(C)c2cnc(Nc3ccc(C(=O)NC4CCC(N5CCN(CC6CC6)CC5)CC4)cc3OC)nc2N1C(C)C (some centres not stated)
active: [16] 0.0968 µM | [2] 0.0968 µM

CCOc1cc(C(=O)Nc2ccc(Cl)c(-c3nc4ccccc4[nH]3)c2)cc(OCC)c1OCC
active: [16] 17.2 µM

Cc1cccc(C=NNc2cc(N3CCOCC3)nc(OCCc3ccccn3)n2)c1
active: [16] 1.93 µM | [2] 1.37 µM

COC[C@H]1OC(=O)c2coc3c2[C@@]1(C)C1=C(C3=O)[C@@H]2CC[C@H](O)[C@@]2(C)C[C@@H]1OC(C)=O
active: [5] 14.8 µM | [10] 0.469 µM | [11] 9.35 µM | [13] 0.296 µM | [12] 6.85 µM | [6] 0.526 µM | [8] 2.09 µM | [9] 2.64 µM
inactive: [1] | [4]

CN1CCN(CCOc2cc(OC3CCOCC3)c3c(Nc4c(Cl)ccc5c4OCO5)ncnc3c2)CC1
inactive: [1] | [3]

CC(C)OC(=O)C1=CN(C(=O)c2ccc(F)c(F)c2)CC(C)(C)c2c1[nH]c1ccccc21
inactive: [1] | [3]

CC=C1NC(=O)[C@H]2CSSCCC=C[C@H](CC(=O)N[C@H](C(C)C)C(=O)N2)OC(=O)[C@H](C(C)C)NC1=O
active: [16] 0.0968 µM | [2] 0.0968 µM
